# Values joined by “and” are separate entries in the source; they are usually repeats but may differ in a detail not shown here. Equal values may be shown once. Records with an inconclusive call do not appear. Where a call stands in place of a potency, no number is given. Active and inactive are the calls of the source. Calls come from the whole dose curve; as a rule, active = well fitted cell-killing curve with a large enough effect in the repeat runs; inconclusive = weak or mixed curves, or effect the other way; inactive = flat fitted curve, though single readings scatter.
# Assay: qHTS assay to identify small molecule agonists of the estrogen receptor beta (ER-beta) signaling pathway - cell viability counter screen (AID 1259380); note: nearly all actives have a fitted effect of over 30% in size
# Details: ER-beta-bla HEK293T viability, CellTiter-Glo luminescence, 16 h; series mostly up to 92.4 µM
# Description: National Center for Advancing Translational Sciences [NCATS]
# NIH Chemical Genomics Center [NCGC]
# U.S. Environmental Protection Agency [EPA]
# National Institutes of Environmental Health Sciences [NIEHS]
# National Toxicology Program [NTP]
# U.S. Food and Drug Administration [FDA]
# Estrogen receptor (ER), a nuclear hormone receptor, plays an important role in development, metabolic homeostasis and reproduction. Two subtypes of ER, ER-alpha and ER-beta, have similar expression patterns with some uniqueness in both types. Endocrine disrupting chemicals (EDCs) and their interactions with steroid hormone receptors like ER causes disruption of normal endocrine function. To identify the compounds that activate ER signaling, an ER beta-UAS-bla GripTite cell line (Life Technologies, Madison, WI, USA) containing a beta-lactamase reporter gene under the control of an UAS response element was used to screen Tox21 10K compound library. The cytotoxicity of the Tox21 compound library against the ER-beta-bla cell line was tested in parallel by measuring the cell viability using CellTiter-Glo assay in the same wells.
# Tox21 Assay Protocol Summary:
# ER-beta-UAS-bla HEK293T cells were dispensed at 2,000 cells/5 uL of assay medium containing 2% charcoal stripped FBS per well into black wall/clear-bottom 1536-well plates using a Multidrop Combi (ThermoFisher Scientific, Waltham, MA) dispenser. After the assay plates were incubated at a 37C and 5% CO2 for 6 hr, 23 nL of compounds dissolved in DMSO, positive controls or DMSO only was transferred to the assay plate by a Pintool station (Kalypsys, San Diego, CA). The plates were incubated at 37C and 5% CO2 for 16 hr. Then 1 uL of LiveBLAzerTM B/G FRET substrate was added using a BioRAPTR FRD (Flying Reagent Dispenser, Aurora Discovery, San Diego, CA) and then the plates were incubated at room temperature for 2 hours, and fluorescence intensity was measured by an Envision plate reader (PerkinElmer, Shelton, CT). For cell viability readout that measures cytotoxicity, 4 uL/well of CellTiter-Glo reagent was added into the assay plates using a FRD. After 30 min incubation at room temperature, the luminescence intensity in the plates was measured using a ViewLux (PerkinElmer) plate reader.
# Potency is the fitted concentration of half-maximal effect.
row,Structure (SMILES),Potency
1,CN1C(=O)CCS(=O)(=O)C1c1ccc(Cl)cc1 (stereo not given),inactive
2,Cc1ccc(O)c(C)c1,inactive
3,CCOc1ccc(N)cc1,inactive
4,O=C(O)C1C(C(=O)O)C2(Cl)C(Cl)=C(Cl)C1(Cl)C2(Cl)Cl (stereo not given),inactive
5,CN(C)CCC#N,inactive
6,O=C(O)CCCc1ccc(N(CCCl)CCCl)cc1,inactive
7,COS(=O)(=O)OC,inactive
8,Nc1ccc(N)cc1,inactive
9,CCCCCCCCCCCCCCCCCC(=O)O,inactive
10,ClCCOCCCl,inactive
11,Clc1cnc(Oc2ccc(Oc3ncc(Cl)cc3Cl)cc2)c(Cl)c1,inactive
12,O=S(=O)(O)OOS(=O)(=O)O,inactive
13,C/C=C/c1ccc2c(c1)OCO2,inactive
14,FC(F)(F)c1ccc(Cl)cc1,inactive
15,CN(C)C(=O)Cl,inactive
16,Cc1cccc(N)c1C,inactive
17,C=C(C)C(=O)OCC(CC)CCCC (stereo not given),inactive
18,Nc1cccc(Cl)c1,inactive
19,CN(C)C(=O)Nc1cccc(C(F)(F)F)c1,inactive
20,Cc1cc(Cl)ccc1OC(C)C(=O)O (stereo not given),inactive

row,Structure (SMILES),Potency
1,CN(C)C(=O)C(c1ccccc1)c1ccccc1,inactive
2,CC(=O)C1CCOC1=O (stereo not given),inactive
3,CC12CC1(C)C(=O)N(c1cc(Cl)cc(Cl)c1)C2=O (stereo not given),inactive
4,O=[N+]([O-])c1cc([As](=O)(O)O)ccc1O,inactive
5,C[C@H]1C(=O)O[C@@H]2CCN3CC=C(COC(=O)[C@](C)(O)[C@]1(C)O)[C@H]23,inactive
6,COC(C)(C)CCCC(C)C/C=C/C(C)=C/C(=O)OC(C)C (stereo not given),inactive
7,COc1nc(NC(C)C)nc(NC(C)C)n1,inactive
8,CNC(=O)O/N=C/C(C)(C)S(C)(=O)=O,inactive
9,CNC(=O)O/N=C/C(C)(C)SC,inactive
10,O=P1(NCCCl)OCCCN1CCCl (stereo not given),inactive
11,C[C@]12CC[C@H](O)CC1=CC[C@@H]1[C@@H]2CC[C@]2(C)C(=O)CC[C@@H]12,48.6 µM (active) and 27.3 µM (active)
12,CCOP(=S)(OCC)Oc1ccc([N+](=O)[O-])cc1,inactive
13,CNc1cnn(-c2cccc(C(F)(F)F)c2)c(=O)c1Cl,inactive
14,C=CC#N,inactive
15,Cl/C=C/Cl,inactive
16,Cl[C@H]1OCCO[C@@H]1Cl,inactive
17,COP(=S)(OC)SCN1C(=O)c2ccccc2C1=O,inactive
18,CCOC(=O)CC(SP(=O)(OC)OC)C(=O)OCC (stereo not given),inactive
19,O=[N+]([O-])c1ccc(Cl)cc1,inactive
20,N#Cc1ccccn1,inactive

# From PubChem BioAssay (Tox21)
